Data on 17 molecules can be found in PubChem BioAssay (NCI).

Some test systems named below: T-47D breast; BT-549 breast; MDA-MB-435 melanoma; SW-620 colon; MCF7 breast; HCT-116 colon; HCC-2998 colon; KM12 colon.
Test in all cases: NCI-60 one-dose screen, 48 h (100 = growth as untreated, 0 = no growth, -100 = all killed)
Details in all cases: 10 µM

About 83,000 compounds went through this panel and 20% of them were active in at least one assay; those are over-represented in the sample as a whole.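 Compound tested at a single concentration for 48 hours in 96-well plates; a percent growth value below 10 was scored as active.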 Values without a mark were called inactive. Calls of active or inactive are those of the source.

With `COc1cc2c3c(n(C4CCN(C)CC4)c(=O)c2cc1OC)-c1cc2c(cc1C3=O)OCO2`, the growth was 31% in the assay with T-47D breast; 59.7% in the assay on BT-549 breast; 84.5% in the assay on MDA-MB-435 melanoma; 56.2% in the assay with SW-620 colon; 24.8% in the assay with MCF7 breast; 40.8% in the assay on HCT-116 colon. For the same molecule, the values for the growth in the assay on HCC-2998 colon and in the assay with KM12 colon were 66.3% and 75.9%, respectively.
In the case of `COc1cc2c(Nc3ccc(S(N)(=O)=O)cc3)ncnc2c(OC)c1OC`, the growth with T-47D breast is 97%; in the assay on BT-549 breast it was 126%; in the assay with MDA-MB-435 melanoma, 105%; with SW-620 colon, 95.7%; with MCF7 breast, 96.6%; in the assay with HCT-116 colon, 108%. Further, the growth with HCC-2998 colon was 98.4%; in the assay with KM12 colon, 99.2%.
As to `CNS(=O)(=O)Oc1ccc(-c2ccc3occc3c2)cc1`, the growth in the assay on T-47D breast is 89.1%; in the assay on BT-549 breast, 91.5%; with MDA-MB-435 melanoma it was 100%; in the assay with SW-620 colon, 102%; with MCF7 breast, 111%; with HCT-116 colon, 95.5%. The values for the growth with HCC-2998 colon and in the assay on KM12 colon were 96.5% and 99%, respectively.
In the case of `COc1ccc(/C(C#N)=C/c2ccccc2OC)cc1`, the growth with T-47D breast is 26%; in the assay with BT-549 breast, 37.1%; with MDA-MB-435 melanoma, -19.4% (active); in the assay on SW-620 colon, 22.8%; with MCF7 breast, 14.8%; with HCT-116 colon it was 18.1%. The growth in the assay on HCC-2998 colon is 50.2%; with KM12 colon, 32.2%.
As for `CCOc1ccccc1/C=N/N1CCCCCC1`, the growth in the assay on T-47D breast is 99.1%; in the assay on BT-549 breast, 103%; in the assay with MDA-MB-435 melanoma, 114%; with SW-620 colon, 96.1%; with MCF7 breast, 79.2%; with HCT-116 colon, 100%. Besides, the growth in the assay with HCC-2998 colon was 93.5%; with KM12 colon, 106%.
`C=CCN(CC=C)C(=O)[C@H](CC)[C@@H]1CC[C@@H](C)[C@@H]([C@H](C)[C@@H](O)[C@@H](C)C(=O)[C@H](CC)C2O[C@]3(C=CC(=O)[C@]4(CC[C@@](C)([C@H]5CC[C@](O)(CC)[C@H](C)O5)O4)O3)[C@H](C)C[C@@H]2C)O1` (stereo partly specified): the growth with T-47D breast was 18.2%; in the assay with BT-549 breast, 54.8%; in the assay on MDA-MB-435 melanoma, 40.7%; with SW-620 colon it was 24.8%; in the assay on MCF7 breast it was 8.84% (active); in the assay on HCT-116 colon it was 13.9%. For the same molecule, the growth in the assay on HCC-2998 colon was 26.5%; in the assay with KM12 colon, 48.8%.
For `COc1ccc(C2CC(c3cccs3)=NN2c2ccc(S(N)(=O)=O)cc2)cc1` (stereo unspecified), the growth in the assay on T-47D breast was 85.1%; in the assay on BT-549 breast, 99.7%; in the assay with MDA-MB-435 melanoma, 82%; in the assay with SW-620 colon, 100%; in the assay on MCF7 breast, 75%; in the assay on HCT-116 colon, 70.7%. In addition, the growth in the assay on HCC-2998 colon was 92.5%; in the assay on KM12 colon, 91.5%.
Take `CC1(C)N=C(N)N=C(N)N1c1cccc(C#N)c1`: the growth in the assay on T-47D breast is 99.7%; in the assay on BT-549 breast it was 81.6%; in the assay with MDA-MB-435 melanoma, 36.2%; with SW-620 colon, 29.9%; in the assay with MCF7 breast, 52%; in the assay with HCT-116 colon, 17.1%. Further, the growth in the assay with HCC-2998 colon was 58.4%; in the assay on KM12 colon, 47.7%.
As to `COc1ccc(/C=C2\CCCC3=C2NC(N)=NC3c2ccc(OC)cc2)cc1` (stereo unspecified), the growth in the assay with T-47D breast was 104%; in the assay with BT-549 breast, 112%; with MDA-MB-435 melanoma it was 90.2%; in the assay with SW-620 colon it was 95.8%; in the assay on MCF7 breast, 72.3%; with HCT-116 colon it was 78.6%. Moreover, the values for the growth with HCC-2998 colon and with KM12 colon were 116% and 87.2%, respectively.
As for `CC1CCCC(C(=O)O)C1C(=O)O` (stereo unspecified), the growth is 90.9% with T-47D breast; 95.9% in the assay with BT-549 breast; 102% in the assay with MDA-MB-435 melanoma; 98.9% in the assay on SW-620 colon; 103% in the assay on MCF7 breast; 99.5% in the assay on HCT-116 colon. Also, the growth in the assay on HCC-2998 colon is 92.9%; in the assay with KM12 colon it was 106%.
On to `COc1cc(C)ccc1Oc1nc(Nc2ccc(N3CCOCC3)cc2)ncc1NC(=O)Nc1cc(C(F)(F)F)cc(C(F)(F)F)c1`, for which the growth was 81.9% in the assay with T-47D breast; 78.3% in the assay with BT-549 breast; 81.5% in the assay with MDA-MB-435 melanoma; 82.6% with SW-620 colon; 69.3% with MCF7 breast; 22.6% with HCT-116 colon. For the same molecule, the growth with HCC-2998 colon was 101%; in the assay with KM12 colon, 63.5%.
For the molecule `CC(=O)N[C@H](C(=O)N[C@@H](CCCNC(=N)N)C(=O)N[C@@H](CCCCN)C(=O)N[C@@H](CCCNC(=N)N)C(=O)NC(C(=O)N[C@@H](CC(C)C)C(=O)N[C@@H](CCCNC(=N)N)C(=O)N[C@@]1(C)CCC/C=C\CCC[C@@](C)(C(=O)N[C@@H](CCCNC(=N)N)C(=O)N[C@@H](CCC(=O)O)C(=O)N[C@@H](CC(C)C)C(=O)N[C@H](C(=O)N[C@@H](CCC(=O)O)C(N)=O)C(C)C)NC(=O)[C@H](CCC(N)=O)NC(=O)[C@H](CC(C)C)NC(=O)[C@H](CC(C)C)NC1=O)[C@@H](C)O)C(C)C` (stereo partly specified), the growth in the assay on T-47D breast was -53.4% (active); with BT-549 breast, -79.7% (active); with MDA-MB-435 melanoma, -12.1% (active); in the assay with SW-620 colon it was 22.4%; with MCF7 breast it was -79.8% (active); in the assay with HCT-116 colon it was 18.9%. The values for the growth in the assay on HCC-2998 colon and with KM12 colon were 51.3% and -40.8% (active), respectively.
Consider `CCC1NC(=O)c2cc(S(N)(=O)=O)c(Cl)cc2N1` (stereo unspecified), for which the growth in the assay with T-47D breast is 104%; with BT-549 breast, 114%; with MDA-MB-435 melanoma it was 101%; in the assay with SW-620 colon, 108%; in the assay with MCF7 breast, 106%; in the assay on HCT-116 colon, 115%. The growth was 105% with HCC-2998 colon and 113% in the assay on KM12 colon.
In the case of `CN1C(C(=O)Nc2ccccn2)=C(O)c2sc(Cl)cc2S1(=O)=O`, the growth is 92.6% with T-47D breast; 108% in the assay on BT-549 breast; 97.6% in the assay with MDA-MB-435 melanoma; 95.8% in the assay with SW-620 colon; 96.6% in the assay with MCF7 breast; 100% with HCT-116 colon. The growth with HCC-2998 colon was 95.1%; in the assay with KM12 colon, 104%.
`O=C1Cc2cc(CCN3CCN(c4nsc5ccccc45)CC3)c(Cl)cc2N1`: the growth in the assay on T-47D breast is 55.2%; in the assay with BT-549 breast, 92.6%; in the assay on MDA-MB-435 melanoma, 90.9%; in the assay on SW-620 colon, 92.9%; with MCF7 breast, 86.1%; in the assay with HCT-116 colon it was 98.8%. Moreover, the growth was 120% with HCC-2998 colon and 98.1% in the assay with KM12 colon.
For the molecule `CS(=O)(=O)c1nccc(-c2c(-c3cccc(OCCc4ccccc4)c3)nc3sccn23)n1`, the growth is 92.4% in the assay with T-47D breast; 116% in the assay on BT-549 breast; 104% in the assay with MDA-MB-435 melanoma; 98.2% in the assay with SW-620 colon; 69.2% with MCF7 breast; 83.9% in the assay with HCT-116 colon. In addition, the results for the growth in the assay with HCC-2998 colon and with KM12 colon were 109% and 104%, respectively.
Regarding `O=C(O)c1ccc(-n2cc(CNc3ccc(Cl)cc3)c(-c3ccccc3)n2)cc1`, the growth in the assay with T-47D breast was 89.4%; with BT-549 breast, 90.2%; in the assay on MDA-MB-435 melanoma it was 91.9%; with SW-620 colon, 92.6%; with MCF7 breast it was 87.4%; in the assay with HCT-116 colon, 85.9%. Further, the growth with HCC-2998 colon was 113%; in the assay on KM12 colon, 87.8%.
